# Experimental data reported in PMC12864922, “TDP-43 directly inhibits mRNA accumulation in neurites through modulation of mRNA stability”.
# Whole data set: some 9,900 sequences, median “r (bound/input frequency ratio)” near 0.7, cut for the highest 2% near 6.5. This excerpt belongs to a sample that is enriched for the highest values.
# B1: ENSMUSG00000061578.946|Ksr2 (ssRNA)
# RNA: GGGAGUUCUACAGUCCGACGAUCGCUUCGAUAUCCGCAUGCUAAACAAGAAGACUGCAUGUUAACGCUCCUGCCACUGUUGCCCCUUCCUUUACCCUUGGCAGACAUUGCUAAUCAAUCUCAGCACAGUUUCCAACCACAGUCAUAGAACAUUUGCCACAAAGGCCCUGGAUGUGACUAUAUGUGCUGAGAAGGGAAGGUAGUUUUCCCCCAGAAAGUCCCUUCUAAUAAACAUUGAUGACUUUAGAAUCCAUGACUCAGAAUUUUCCAGAGACCCAAUCCCUCGGGGUCCACUUAGUGAUGGCUCUUGCGGUCGCACUAGUGUGGAAUUCUCGGGUGUCAAGG
# B2: ENSMUSG00000058297.101|Spock2|105:110 (ssRNA)
# RNA: GGGAGUUCUACAGUCCGACGAUCGCUUCGAUAUCCGCAUGCUAAUUUGAUAUGAAAGCCCCACCACGGUCUUGUGGUGAUGAGGCAGGACCUGUACACACAGCAAGGCUUACUAUCCGUCUCCUGACAUCCGAAGAGCUCGUCGCAGCACACACUAAUGGCCCUUGGGCUGCACGUGGUUAAGCAUAGCUGUCUCUGUGGCCCAACACAAAGAGGUAAACUUACUUAAAACACAGGGGUUUUGUUGCUGUUUGUUUUUUGUUAGUUUGUUUGUUGAUAAUUGGAUUGAGGAGUUAAUCCUCUGCUCUUGCGGUCGCACUAGUGUGGAAUUCUCGGGUGUCAAGG
# B3: ENSMUSG00000029636.282|Wasf3 (ssRNA)
# RNA: GGGAGUUCUACAGUCCGACGAUCGCUUCGAUAUCCGCAUGCUAGCGCCAUGGCCAUCCUGGAGCCUGCGCACACGUGGCCGCUGCUGUGACUCGCUGUCCUUGGUAAUUGGUGAGAGGCUUUUUCUUUCUUUCUCAGUUCUGCUUUUCCACACUGAGACCCACCAUGUUGACAUCAUCCUCGCGACGUUGACAUUUGAGCCUUUUGUUCUGUCUCCCAUGUGCCCUGUAGAACCCAGCACUCAUGUUUGGCAAAACUUUUUUUGGUAAGGUCCUUAUGCUCUCAGGGUGGAGGGAAGACAUUACUCUUGCGGUCGCACUAGUGUGGAAUUCUCGGGUGUCAAGG
# B4: ENSMUSG00000058297.560|Spock2 (ssRNA)
# RNA: GGGAGUUCUACAGUCCGACGAUCGCUUCGAUAUCCGCAUGCUAACCUGGGGGUGCAAAAGGAGAUUCAAGACAUCCGUACCAAGUCAGGCAGAGCUACCCGCUUCUCAGCCCGUGUCCCACUUAAAACCGUCCGAUGUGUAAUCACUGAGCUUAGAGUUAAACAUUGUGGUCAAGUGCUUGGGUUCCGUCUGUAGAUUUAAGUGCUGACGUUGUAUCUCUCAGUAAUUUUAGAUGUCUUUUAAAAAAUCUGAACAAGUGUUAGACCCGUGUGUGCGUUGGUGGGCACUCAAGCAUCCCGUGGGCUCUUGCGGUCGCACUAGUGUGGAAUUCUCGGGUGUCAAGG
# B5: ENSMUSG00000031028.59|Tub|169:181;199:203 (ssRNA)
# RNA: GGGAGUUCUACAGUCCGACGAUCGCUUCGAUAUCCGCAUGCUACCCAGUCCUGGGUCAGUCCCCUGCUGCAGUGGUGUUAUCACACCGGAAAGCCUCUUCACCUGGAGGUACAGAGGGAGAGGAAGCACAAGCCUGGCUGCUGUGGCUCAGCCAUCCACUCAGCCUACGAGUCAGAGACAGUGGGUGUCCCGGGAAGCAGGGGUACAGUGACACACACACAUACUACAGGGCACUCAAGCUCAUACUAGAAAAAGCUCUGGUGGUCAGCAGAAAGCACUCCCACUUCAAAAGGGCCCAUUAGGCUCUUGCGGUCGCACUAGUGUGGAAUUCUCGGGUGUCAAGG
# B6: ENSMUSG00000034801.92|Sos2 (ssRNA)
# RNA: GGGAGUUCUACAGUCCGACGAUCGCUUCGAUAUCCGCAUGCUACAGAGCAAGUCCCAGGACAGCCAGGGCUACACAAAAAAACCUUGUCUCAAAAGUCAAAAUACAAACAAAAGAGAGAAAAGGAAGGAAGGAAAGAAUUUGAAAUAUUAAAAUGCAAAAGCCCUUCACCAUAGCCCCCAGGUGAUCAGCAGCAUUGCUUCCUCGGCUCCCCAGUGCUGCCCUAGGCCAGUAUAAAGACUCUGUAUUGCACUGUAGACUCUGCUAGCAGACGGCACUGAGAGGAGCCAGCGCUCGAGGGCGUUCUCUUGCGGUCGCACUAGUGUGGAAUUCUCGGGUGUCAAGG
# B7: ENSMUSG00000090935.132|Synj2bp|162:172 (ssRNA)
# RNA: GGGAGUUCUACAGUCCGACGAUCGCUUCGAUAUCCGCAUGCUAUCUCUCUCUCACUCACCAUCUCUGACAUCCUCCCAUAUUCUUUCUCCUCCACAUAGCCAAUACAAGAUUUAAAGUGACUGCUUAUCACCCAAAACCCUGCUAUUCAAAAUCUCCUAUUCUAAUGGAAGAGUACAGGGGUUAUUUGAAGAAAAGCUGUGGUGCACACACACACGGGGAAGCCUUGCUUAGAAUGAAUGAGAAGUUACAUAUUUUACUAGGACUGCCAAUAAAAACUCAGCUAUCAUCCAAAGAGGAAAAGCCUCUUGCGGUCGCACUAGUGUGGAAUUCUCGGGUGUCAAGG
# B8: ENSMUSG00000029028.117|Lrrc47 (ssRNA)
# RNA: GGGAGUUCUACAGUCCGACGAUCGCUUCGAUAUCCGCAUGCUAGCUCCAAUGUGACUCUCCUGUCUCCUGUCCUCAUGGAUCACUCAGUAACUGCUGGGGAUGUUCUGAAUCAUGUGGCCUGUGGCCGUGCUGGAGAGUCAGGUUGAACGCAGGCAUUCUAUUGAACAGUAUUUAUUUUUCUACAACAUGUUAAUAGAAUUUUUUUUUAAAUCAGCUGUGCAUAGACAGUUGAGAACAUCAUGUUGUGAGUGUAAUCUUCUUAGAGCUUGUUUCCAGGCACCGUGCUGCCGCCAUGCUCCCAGCUCUUGCGGUCGCACUAGUGUGGAAUUCUCGGGUGUCAAGG
# B9: ENSMUSG00000029028.162|Lrrc47|217:221 (ssRNA)
# RNA: GGGAGUUCUACAGUCCGACGAUCGCUUCGAUAUCCGCAUGCUAGCCUUCCACGGCUGUGCUUGGAACUGUAGUGCUGGUCGUUGUUGGCACAUCUGCGCCUUGGCCAAGGAAGUUAUCUAUGUCCGUGUAGUCCUUUGUAGUCAGACAGAUGCUUCGUGGACUGUGCCUCACACAUGGCCCUGCAGGCUCCAUGUCAGCGUGUCCCACUAUUCAUGUCCCAUCUCUGUGCAUCCUGACUGCGCACAUCCCAUCUCCGCAACACAACGCAUCUGUACCAGCACACAGCUGCCAUCCCUCGAGCCCUCUUGCGGUCGCACUAGUGUGGAAUUCUCGGGUGUCAAGG
# B10: ENSMUSG00000004113.139|Cacna1b|48:52;226:230 (ssRNA)
# RNA: GGGAGUUCUACAGUCCGACGAUCGCUUCGAUAUCCGCAUGCUACACCAGUGAUCUCACGUCUCUUGUGGUCUUGGAGUCAAAUAGCACAUCAUACUAGAGAUGCGCUCAAGGGCCUGCCUUUCACCUACACUGUCACCAUAACAGGGACCAAAUCUGGAGGAUGUCCUUGCUGUUGAUUCUGGUUUUCAGUCACAACACUUUCACUGUUUGUCAUUUCUAUGUAGUUGAUCUAGAAAAAGCAGAAAUCAAAACAGGAAAGGAAAUGUUACACAAACUUUAAAAAAAAAGUCAACAUGUAGGAACUCUUGCGGUCGCACUAGUGUGGAAUUCUCGGGUGUCAAGG
# B11: ENSMUSG00000031028.90|Tub|13:17;146:150 (ssRNA)
# RNA: GGGAGUUCUACAGUCCGACGAUCGCUUCGAUAUCCGCAUGCUAGGCACUCAAGCUCAUACUAGAAAAAGCUCUGGUGGUCAGCAGAAAGCACUCCCACUUCAAAAGGGCCCAUUAGGCCCAAAGGGGGUUAGGAGUGGUAGGGAUAGGUGCGUGGCAGGUCCCUGCUAGGAUUGCAGGGGCCUGGCCAACACAAUUAGCUGGAGGCUUAGAAUGCUAGCUCAUUUGUUGCUACAGAUUUGCCCAGUGCUUGCACACGUAAGAACCCAGCUCUCAAGGCCAAAUAUCUGAGUGGAUGGGGAUGACUCUUGCGGUCGCACUAGUGUGGAAUUCUCGGGUGUCAAGG
# B12: ENSMUSG00000061578.112|Ksr2 (ssRNA)
# RNA: GGGAGUUCUACAGUCCGACGAUCGCUUCGAUAUCCGCAUGCUAACCCUUCUCCCAUUUUGUAAGAACACUGUUCUAACUCACCUCAUGCCCACGCUACCCUGGGCAACUGGAGAACACCAUAGCGUUUCAGCUGAUGUGACAUUUGGUGUGACCUUUACCAGUUCACCAUCAUUCAUGGCUUCCCCCAAAGUCCCGAGUCCUGAGAACCGGGGCUGUGGCAAGAGAGUUCUGGUGUGUUCUCUCUGUGGGGCUAGCAAUGCCGGGGUUAAGUUCUCCCUCGGUGAUGGAGACGGUCCUGGGUACUCUUGCGGUCGCACUAGUGUGGAAUUCUCGGGUGUCAAGG
# B13: ENSMUSG00000090935.58|Synj2bp (ssRNA)
# RNA: GGGAGUUCUACAGUCCGACGAUCGCUUCGAUAUCCGCAUGCUACACAGGUUACCAGUGCAGAAUGGACCUAUAGUACAUCGAGGUGAAGGAGAGCCAAGUGGAGUUCCUGUAGCUAUGGUGCUGCUACCAGUGUUUGCCCUCACCAUGGUAGCAGUUUGGGCCUUCGUGAGAUACCGAAAGCAGCUUUGAAAUGCUUGCUGUCUUCCAGUGUGUCCAAUGAACUCUCUCUCUCACUCACCAUCUCUGACAUCCUCCCAUAUUCUUUCUCCUCCACAUAGCCAAUACAAGAUUUAAAGUGACUGCUCUUGCGGUCGCACUAGUGUGGAAUUCUCGGGUGUCAAGG
# Target: TDP-43 (Homo sapiens, UniProt Q13148 1-414)
# Assay: RNA Bind-n-Seq with designed 260-mer pool; 25 mM Tris-HCl, 150 mM KCl, 3 mM MgCl2, BSA (printed 500 mg/mL), 20 units/mL SUPERase IN; pH not stated; 500 nM RNA pool, 1 h, 4 C; TDP-43 5, 50, 500 nM; high values mean tight binding
# Conditions: protein: recombinant; tags: SBP (GST cleaved off with PreScission; pGEX-GST-SBP)
# How it was run: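 In 25 mM Tris-HCl, 150 mM KCl, 3 mM MgCl2, BSA and SUPERase IN, 500 nM of an in vitro-transcribed 260-nt 3′ UTR oligo pool was incubated for 1 h at 4 °C with SBP-tagged TDP-43 (5, 50 or 500 nM) captured on streptavidin beads. RNA remaining after washes was biotin-eluted, reverse transcribed, PCR-amplified and sequenced. Binding, R, is the bound-sample abundance of each oligo, normalized to mapped reads, divided by its abundance in input. Each duplicate used a separate, independent protein batch.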
# Sequence of TDP-43 (Q13148 whole entry): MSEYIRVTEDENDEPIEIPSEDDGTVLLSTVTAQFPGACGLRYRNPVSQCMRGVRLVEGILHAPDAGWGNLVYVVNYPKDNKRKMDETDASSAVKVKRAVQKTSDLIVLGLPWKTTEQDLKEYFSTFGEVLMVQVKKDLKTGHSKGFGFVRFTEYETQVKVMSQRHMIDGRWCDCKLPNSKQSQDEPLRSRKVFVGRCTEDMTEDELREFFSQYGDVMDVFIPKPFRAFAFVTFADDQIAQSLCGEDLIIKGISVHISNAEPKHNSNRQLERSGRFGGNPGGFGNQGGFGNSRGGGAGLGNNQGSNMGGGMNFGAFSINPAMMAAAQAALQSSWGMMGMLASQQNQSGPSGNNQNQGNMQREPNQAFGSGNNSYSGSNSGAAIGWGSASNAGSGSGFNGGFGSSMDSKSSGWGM
row,Binder,binding signal
1,B1,0.389 R (bound/input frequency ratio)
2,B2,1.12 R (bound/input frequency ratio)
3,B3,0.86 R (bound/input frequency ratio)
4,B4,0.604 R (bound/input frequency ratio)
5,B5,0.754 R (bound/input frequency ratio)
6,B6,0.552 R (bound/input frequency ratio)
7,B7,0.765 R (bound/input frequency ratio)
8,B8,0.231 R (bound/input frequency ratio)
9,B9,0.706 R (bound/input frequency ratio)
10,B10,0.174 R (bound/input frequency ratio)
11,B11,1.27 R (bound/input frequency ratio)
12,B12,0.565 R (bound/input frequency ratio)
13,B13,1.69 R (bound/input frequency ratio)
